Compound activity deposited in PubChem BioAssay by National Center for Advancing Translational Sciences (NCATS).
Only some compounds are listed: those with a hit (about 7.6% of all), similar ones and a draw of the others.
KCNH2 3.1 block = inhibitors of human KCNH2 3.1 potassium channel isoform; U2OS KCNH2 3.1, thallium flux FluxOr; hits give low values; activity change, % (tested at about 1.8 µM); actives 0.95% (n = 340,000);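 active = maximum activity change below -70%; inconclusive = maximum activity change from -70% to -50%; inactive = maximum activity change above -50%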;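 note: thallium influx rate constant from kinetic fluorescence after stimulation buffer; % is set by controls: 0 for no effect and ±100 for the full control effect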
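Channel expression came from 3.1 mutant virus (1.77 x 10^8 /mL) applied to suspended U2OS cells for 4 h. Flux was tracked with FluxOr dye plus Red40 quencher, and kinetic rate constants normalized to controls.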
SW480 rerep = inducers of DNA re-replication in SW480 colon cancer cells. SW480 DNA re-replication, Hoechst DNA content imaging, 48 h. Potency, µM (top dose mostly 46.1 µM), without a hit: at the top dose re-replication activation, most hits filed as activators. actives 1.8% (n = 340,000). AID 624297; note: potency is the fitted concentration of half-maximal effect; % of control where 0% means no effect; nearly all actives have a fitted effect of over 55% in size
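Quantitative HTS format with DMSO vehicle controls; 48 hr drug incubation at 37 C, then 40 min Hoechst staining and scanning imager measurement at 405 nm excitation.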
KB-V1 cytotox = kills drug-selected multidrug resistant KB-V1 cells; KB-V1 MDR cells viability, CellTiter-Glo, 72 h; Potency, µM (doses to about 46.1 µM), hits mostly cytotoxic; AID 1347076; actives 3.4% (n = 400,000); note: potency is the fitted concentration of half-maximal effect; % is set by controls: 0 for no effect and ±100 for the full control effect; nearly all actives have a fitted effect of over 60% in size
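KB-V1, DMEM (no phenol red) + 10% FBS; cpd pin-transferred, titration series; 72 h, 37 degrees C; CellTiter-Glo, luminescence. Data normalized, curve-fit.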
MCF10A rerep = induces DNA re-replication in MCF 10a normal breast cells. MCF 10A DNA re-replication, Hoechst nuclear intensity, 48 h. Potency, µM (doses to about 46.1 µM), for inactives: top-dose activity, positive = re-replication, actives largely listed as activators. actives 2.9% (n = 350,000); note: potency is the fitted concentration of half-maximal effect; % of control where 0% means no effect; nearly all actives have a fitted effect of over 50% in size
KB-3-1 tox = KB-3-1 parental cell cytotoxicity | KB-3-1 viability, CellTiter-Glo ATP luminescence, 72 h | Potency, µM (series often up to 46.1 µM), hits mostly cytotoxic | actives 1.4% (n = 400,000) | AID 1347075; note: potency is the fitted concentration of half-maximal effect; % is set by controls: 0 for no effect and ±100 for the full control effect; nearly all actives have a fitted effect of over 60% in size
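Luminescent ATP read-out (CellTiter-Glo) measures survival of drug-naive KB-3-1 cells after 72 h compound exposure at 37 °C. Titration series was screened from lowest to highest concentration, with DMSO vehicle plates as background controls.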
KCNH2 WT inh = blocks the wildtype human KCNH2 potassium channel. Q12809. U2OS, BacMam KCNH2, thallium flux FluxOr; hits give low values. actives 0.37% (n = 340,000). activity change, % at 1.84 µM. AID 720551;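 active = maximum activity change below -70%; inconclusive = maximum activity change between -70% and -50%; inactive = maximum activity change above -50%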; note: % is set by controls: 0 for no effect and ±100 for the full control effect
Target sequence (Q12809 whole entry, looked up): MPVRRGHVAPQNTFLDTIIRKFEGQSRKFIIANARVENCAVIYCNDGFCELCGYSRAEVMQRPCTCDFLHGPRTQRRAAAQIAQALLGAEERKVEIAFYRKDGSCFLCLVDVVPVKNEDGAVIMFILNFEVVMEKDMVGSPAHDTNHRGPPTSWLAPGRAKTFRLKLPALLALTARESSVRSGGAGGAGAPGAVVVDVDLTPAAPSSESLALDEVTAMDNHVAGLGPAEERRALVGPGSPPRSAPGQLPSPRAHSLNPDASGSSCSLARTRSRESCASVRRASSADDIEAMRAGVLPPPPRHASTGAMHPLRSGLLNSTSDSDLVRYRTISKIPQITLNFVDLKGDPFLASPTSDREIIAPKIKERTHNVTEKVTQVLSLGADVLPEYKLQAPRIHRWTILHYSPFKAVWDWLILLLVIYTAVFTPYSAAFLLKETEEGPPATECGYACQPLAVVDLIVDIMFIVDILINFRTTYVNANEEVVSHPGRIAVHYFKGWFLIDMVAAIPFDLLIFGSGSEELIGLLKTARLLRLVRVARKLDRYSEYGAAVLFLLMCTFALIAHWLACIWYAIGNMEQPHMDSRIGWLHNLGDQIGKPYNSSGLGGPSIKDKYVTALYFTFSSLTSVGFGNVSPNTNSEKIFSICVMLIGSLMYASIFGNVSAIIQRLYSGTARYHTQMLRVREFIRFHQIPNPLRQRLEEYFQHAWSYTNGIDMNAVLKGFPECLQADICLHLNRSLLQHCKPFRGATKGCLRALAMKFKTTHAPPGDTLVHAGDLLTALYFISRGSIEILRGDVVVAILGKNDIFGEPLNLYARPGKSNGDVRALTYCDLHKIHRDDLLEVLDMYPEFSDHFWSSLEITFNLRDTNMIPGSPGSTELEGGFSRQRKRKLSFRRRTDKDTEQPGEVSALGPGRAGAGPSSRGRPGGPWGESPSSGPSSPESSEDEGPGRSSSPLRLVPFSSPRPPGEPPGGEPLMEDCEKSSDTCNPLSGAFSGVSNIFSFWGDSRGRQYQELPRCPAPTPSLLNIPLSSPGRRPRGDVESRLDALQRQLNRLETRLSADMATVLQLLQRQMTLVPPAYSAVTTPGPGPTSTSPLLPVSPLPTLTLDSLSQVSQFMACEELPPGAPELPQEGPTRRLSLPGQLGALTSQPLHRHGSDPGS
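U2OS cells transduced with wild-type KCNH2 virus are loaded with FluxOr dye for 45 min, and thallium flux is measured in kinetic reads before and after stimulation buffer. Rate constants are normalized to DMSO controls.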
Active calls of the source: *; i = inactive; u = inconclusive; x = not tested or not shown; [ ] = another dose, or the depositor's remark. Unless noted, calls come from the whole dose curve; as a rule, active = well fitted curve in the direction sought with a large enough effect; inconclusive = small, poorly fitted or top-dose-only effect, or another doubt; inactive = no such curve, though single readings can be large; an effect the other way counts as inactive or inconclusive.

SMILES	KCNH2 3.1 block	SW480 rerep	KB-V1 cytotox	MCF10A rerep	KB-3-1 tox	KCNH2 WT inh
CCN1C(=O)c2cccc3c(S(=O)(=O)Nc4ccccc4OC)ccc1c23	6	1%	16µM*	u	u	-3
CC(C)CCCC(C)N (stereo unspecified)	x	-1%	x	16%	x	x
O=C(NS(=O)(=O)Oc1ccc(F)cc1F)OC[C@@H]1CCCN2CCCCC12 (stereo partly specified)	0	-7%	u	-6%	i	4
c1ccc(-c2nn(-c3ccccc3)[n+](-c3ccccc3)n2)cc1	6	9%	i	12%	7.3µM*	13
Cc1[nH]n(-c2ccc(Cl)cc2)c(=O)c1C(=O)c1ccccc1	-1	-20%	13µM*	4.6µM*	13µM*	6
CNc1oc(-c2ccccc2)nc1C#N	-81*	-12%	i	1%	i	-3
O=C(/C=C/c1ccccc1Cl)c1ccc(O)cc1	1	u	u	u	i	-1
Cc1ccc(S(=O)(=O)N2CCCC(C(=O)NCc3ccccc3F)C2)cc1 (stereo unspecified)	12	-35%	i	u	i	-2
CCOC(=O)c1ccc(NC(=O)COc2ccc(CNCCO)cc2OCC)cc1	-14	-1%	i	0%	i	4
COc1cc(CNc2ncnc3c2ncn3[C@H]2CN(Cc3ccc(F)cc3)C[C@@H](CO)O2)cc(OC)c1OC	x	x	i	x	i	x
COc1ccc(NC(=O)C(NC(C)=O)C(=O)NCc2ccc(F)cc2)cc1 (stereo unspecified)	-5	-6%	i	-2%	i	3
COC(=O)c1sccc1NC(=O)c1c(C)c(-c2cccc(Cl)c2)nc2ccccc12	-20	12%	10µM*	13%	i	-5
COc1ccc(NC(=O)N(C)C[C@H]2Oc3cc(Br)ccc3S(=O)(=O)N([C@H](C)CO)C[C@@H]2C)cc1	12	x	i	x	i	-13
CCCC(=NCCc1c(C)[nH]c2ccccc12)C1=C(O)CC(c2ccccc2)CC1=O (stereo unspecified)	-3	6.5µM*	5.2µM*	1.5µM*	7.3µM*	12
Cc1onc(-c2ccccc2Cl)c1C(=O)N1CCCC1	-2	30%	i	-1%	i	5
CC(=O)NC12CC3CC(C1)CC(C(=O)N1CCN(S(=O)(=O)c4ccc([N+](=O)[O-])cc4)CC1)(C3)C2	21	-1%	i	8%	i	3
CCOc1ccc(S(=O)(=O)Nc2ccccc2C(=O)Nc2ccccc2N2CCOCC2)cc1	-23	-5%	i	4%	i	13
CCCCC(=NCCc1c(C)[nH]c2ccccc12)C1=C(O)CC(c2ccccc2)CC1=O (stereo unspecified)	0	10µM*	9.2µM*	8.2µM*	13µM*	4
CCCCCc1ccnc(CC(=O)c2ccc(OC)cc2)c1	-7	-10%	i	-14%	23µM*	-3
Cc1ccc(NS(=O)(=O)c2ccc(NC(=O)c3cccs3)cc2)c(C)c1	-13	18%	i	u	i	-1
CC1=C(C(=O)OCc2ccccc2)C(c2cccc([N+](=O)[O-])c2)NC(=O)N1 (stereo unspecified)	5	-10%	i	2%	i	2
COc1cccc(OCC(Cn2cnc3ccccc32)OC(C)=O)c1 (stereo unspecified)	-2	1%	16µM*	0%	i	-6
O=C(Cc1ccccc1)Nc1c2c(nn1-c1cccc(Cl)c1)CS(=O)(=O)C2	2	-5%	21µM*	19%	i	25
CCOC(=O)N1CCN(C(=O)CN(c2cccc(Cl)c2C)S(=O)(=O)c2ccc(C)cc2)CC1	x	x	i	x	i	x
COc1cc(OC)c(NC(=O)c2sc3ncn(CC(=O)N4CCN(c5ccccn5)CC4)c(=O)c3c2C)cc1Cl	13	-5%	u	13%	i	-14
SMILES	KCNH2 3.1 block	SW480 rerep	KB-V1 cytotox	MCF10A rerep	KB-3-1 tox	KCNH2 WT inh
CCN(CC)c1ccc(/C=C/c2ccc3ccccc3n2)cc1	x	x	u	x	2.3µM*	x
Cc1ccc(S(=O)(=O)N2CCCOC2CNC(=O)C(=O)NCc2cccs2)cc1 (stereo unspecified)	0	u	9.2µM*	5%	i	1
N#C/C(=C/c1ccc(N2CCCCCC2)o1)c1ccc(Cl)cc1	3	13µM*	i	2.9µM*	i	-6
CCOc1ccccc1O[C@@H](c1ccccc1)[C@@H]1CNCCO1	x	3%	x	13%	x	x
O=C(/C=C/c1ccc(Cl)cc1Cl)N1CCN(c2ccc([N+](=O)[O-])c(N3CCOCC3)c2)CC1	-18	-1%	u	-49%	i	-1
CN(C)c1nc(N/N=C/c2c[nH]c3ccccc23)nc(N2CCOCC2)n1	-17	15µM*	i	19%	i	3
CCCCCNc1ncnc2c(C)[nH]nc12	x	x	i	x	i	x
CC(Oc1ccccc1)C(=O)Nc1ccc(C(=O)OCc2cc(=O)n3ccsc3n2)cc1 (stereo unspecified)	x	x	i	x	i	x
CCCCCCN1C[C@@H](n2cc(-c3ccc(F)cc3)nn2)[C@H](O)C[C@@H]1c1ccc(Cl)cc1	-2	x	u	x	u	-2
O=C(COc1ccccc1Cl)Nc1ccc(N2CCCC2)cc1	-8	16µM*	i	u	i	-7
COc1ccc(-c2nnc(SCC(=O)c3[nH]c(C)c(C(C)=O)c3C)o2)cc1	-6	5%	u	4%	i	-4
CCCCn1c(CCl)nc2cc(S(=O)(=O)N3CCOCC3)ccc21	-2	13µM*	u	u	u	0
COc1ccc(Cl)cc1C(Nc1cccnc1)c1ccc2cccnc2c1O (stereo unspecified)	-1	7.3µM*	u	u	u	-9
N#CC1CC(c2ccc([N+](=O)[O-])cc2)=NN1c1ccc([N+](=O)[O-])cc1 (stereo unspecified)	-28	u	u	6.5µM*	i	-9
C/C(=N\N=C(c1ccccc1)c1ccccc1)c1cccs1	-4	-2%	i	16%	i	-3
COc1ccc(Cl)cc1NC(=S)NCCN1CCOCC1	-15	u	i	0.46µM*	i	0
COc1ccc(CN2CCC3CC2c2cc(Cl)ccc23)cc1 (stereo unspecified)	u	-4%[9.22 µM]	i	u	u	-46
Cc1cccc2cc(/C=N/NC(=O)CN3CCOCC3)c(Cl)nc12	5	-5%	18µM*	-1%	i	-5
O=C(c1ccc2c(c1)OCO2)C1CCCN(Cc2ccc3cccc(F)c3n2)C1 (stereo unspecified)	-101*	5%	u	0%	i	-25
Cc1[nH]c(N=Nc2ccccc2)nc1N=Nc1ccccc1	-13	7.3µM*	u	u	18µM*	-10
Cc1ccc(NCC(=O)Nc2cccc(F)c2)cc1S(=O)(=O)N1CCCCCC1	-3	-1%	i	-10%	u	7
COc1ccc(OC)c(CCNC(=O)c2cc3c(-c4ccccc4F)nn(C)c3s2)c1	x	x	i	x	u	x
Cc1ccc(NC(=O)CN(C)Cc2nc3ccccc3c(=O)[nH]2)c(Br)c1	-25	14%	u	15%	u	2
